Each structure is given as a SMILES string. Entries with a potency or affinity are not part of this list.

For 24 compounds, Inhibition results are on record in ChEMBL document CHEMBL4513141, “CO-ADD screening of NIH (USA) - Clinical Collection” (2021).

Experiment [1] concerns Klebsiella pneumoniae. Particulars: Concentration 20 uM; ASSAY_TEST Inhibition of Bacterial Growth; detection method Absorption (OD600); MEDIA CAMHB; plate type 384well; NBS; CORNING #3640; time 18 hr.
In experiment [2] the test system is Candida albicans. Particulars: 20 µM.
For experiment [3], the system named is Cryptococcus neoformans. Particulars: Concentration 20 uM; ASSAY_TEST Inhibition of Fungal Growth; detection method Resazurin; Absorption (OD600-OD570); plate type 384well; NBS; CORNING #3640. For orientation: The colour change of resazurin is a common sign of viable cells or microbes.

The term Inhibition denotes the change of the read-out against control, counted positive when it falls. Consider `CC(=O)O[C@@]12CO[C@@H]1C[C@H](O)[C@@]1(C)C(=O)[C@H](O)C3=C(C)[C@@H](OC(=O)[C@H](O)[C@@H](NC(=O)OC(C)(C)C)c4ccccc4)C[C@](O)([C@@H](OC(=O)c4ccccc4)[C@H]21)C3(C)C`, for which the Inhibition in experiment [1] is 11.64%; in experiment [2], 1.38%; in experiment [3], -6.01%.
Turning to `OCc1cc(C(O)CNCCCCCCOCCCCc2ccccc2)ccc1O` (configuration not stated) [SALMETEROL], the Inhibition in experiment [1] was 16.35%; in experiment [2], 5.42%; in experiment [3] it was -8.37%.
For the compound `CN(CCO)CC(O)Cn1cnc2c1c(=O)n(C)c(=O)n2C.O=C(O)c1cccnc1` (configuration not stated) [XANTHINOL NIACINATE], the Inhibition is 12.07% in experiment [1], 0.26% in experiment [2] and -2.36% in experiment [3].
With `C[C@]12C[C@H](O)[C@H]3[C@@H](CCC4=CC(=O)CC[C@@]43C)[C@@H]1CC[C@@H]2C(=O)CO` [CORTICOSTERONE], the figures for the Inhibition in experiment [1], in experiment [2] and in experiment [3] were 17.2%, 2.69% and -3.25%, respectively.
In the same order, the values of `CC12CCC(=O)C=C1CCC1C2CCC2(C)C1CCC2(O)C(=O)CO` (configuration not stated) are 8.14%, 3.12% and -0.13%.
Regarding `CC[C@H](C)C(=O)O[C@H]1CCC=C2C=C[C@H](C)[C@H](CC[C@@H]3C[C@@H](O)CC(=O)O3)[C@H]21` [MEVASTATIN], the Inhibition in experiment [1] was 5.3%; in experiment [2], 24.7%; in experiment [3], -2.39%.
Turning to `COC(=O)Nc1nc2cc(C(=O)c3ccccc3)ccc2[nH]1` [MEBENDAZOLE], the Inhibition in experiment [1] was determined as 11.43%; in experiment [2], 4.65%; in experiment [3], 41.35%.
In the same order, the values of `CC1=Nc2ccc(Cl)cc2S(=O)(=O)N1` [DIAZOXIDE] are 19.87%, 4.07% and -6.19%.
Turning to `Cc1ccc(Cl)c(Nc2ccccc2C(=O)[O-])c1Cl.O.[Na+]` [MECLOFENAMATE SODIUM], the Inhibition in experiment [1] is 12.39%; in experiment [2] it was 8.09%; in experiment [3] it was 1.36%.
In the same order, the values of `C[C@]12CCC(=O)C=C1CC[C@@H]1[C@@H]2[C@@H](O)C[C@@]2(C)[C@H]1CC[C@]2(O)C(=O)COC(=O)CCC(=O)O` [HYDROCORTISONE HEMISUCCINATE ANHYDROUS] are -3.41%, 4.59% and 6.86%.
Consider `CC(C(=O)O)c1cccc(C(=O)c2ccccc2)c1` (configuration not stated) [KETOPROFEN], for which the Inhibition in experiment [1] was 8.94%; in experiment [2], 5.45%; in experiment [3], -5.87%.
In the case of `CC(C)[N+](C)(CCOC(=O)C1c2ccccc2Oc2ccccc21)C(C)C.[Br-]` [PROPANTHELINE BROMIDE], the results for the Inhibition in experiment [1], in experiment [2] and in experiment [3] were 18.08%, 2.52% and -1.43%, respectively.
In the same order, the values of `Nc1nc2c(ncn2COCCO)c(=O)[nH]1` [ACYCLOVIR] are 6.29%, 4.6% and -1.27%.
As for `O=[N+]([O-])c1cccc2cn[nH]c12` [7-NITROINDAZOLE], the Inhibition in experiment [1] is 13.1%; in experiment [2], 3.19%; in experiment [3], -0.25%.
Consider `Cc1cnc(NC(=O)C2=C(O)c3ccccc3S(=O)(=O)N2C)s1` [MELOXICAM], for which the Inhibition in experiment [1] is 2.2%; in experiment [2], 9.71%; in experiment [3] it was -3.68%.
In the same order, the values of `O=C(O)COCCN1CCN([C@H](c2ccccc2)c2ccc(Cl)cc2)CC1` [LEVOCETIRIZINE] are 20.22%, 0.53% and 0.71%.
In the same order, the values of `CC(=O)SCC(Cc1ccccc1)C(=O)NCC(=O)OCc1ccccc1` (configuration not stated) [RACECADOTRIL] are 3.98%, 5.86% and -6.78%.
As to `C[C@@H]1CN(CCCn2c3ccccc3c3ccccc32)C[C@H](C)N1.Cl.O`, the Inhibition is -0.67% in experiment [1], 0.45% in experiment [2] and 2.04% in experiment [3].
For `Cc1nc2ccccn2c(=O)c1CCN1CCC(C(=O)c2ccc(F)cc2)CC1` [PIRENPERONE], the Inhibition was 8.87% in experiment [1], 3.8% in experiment [2] and -7.79% in experiment [3].
Turning to `O=C1c2c(O)cc(O)cc2O[C@H](c2ccc(O)c(O)c2)[C@@H]1O`, the results for the Inhibition in experiment [1], in experiment [2] and in experiment [3] were 9.75%, 3.45% and -8.67%, respectively.
With `CCOC(=O)O[C@]1(C(=O)OCCl)CC[C@H]2[C@@H]3CCC4=CC(=O)C=C[C@]4(C)[C@H]3[C@@H](O)C[C@@]21C` [LOTEPREDNOL ETABONATE], the Inhibition amounted to 0.28% in experiment [1], 4.45% in experiment [2] and 0.62% in experiment [3].
In the same order, the values of `C=C1/C(=C\C=C2/CCC[C@]3(C)[C@@H]([C@H](C)CCCC(C)(C)O)CC[C@@H]23)C[C@@H](O)C[C@@H]1O` [CALCITRIOL] are 21.35%, 2.06% and -8.66%.
Take `Cc1ccccc1C(OCCN(C)C)c1ccccc1.Cl` (configuration not stated) [ORPHENADRINE HYDROCHLORIDE]: the Inhibition in experiment [1] was 11.73%; in experiment [2], 1.54%; in experiment [3], -6.53%.
In the case of `Cl.O=C1[C@H]2CCCC[C@H]2C(=O)N1CCCCN1CCN(c2nsc3ccccc23)CC1`, the Inhibition in experiment [1] is 9.66%; in experiment [2], 2.33%; in experiment [3], -7.18%.
